Data published in the supplement of paper PMC8728848.
The sample as a whole holds a higher share of the strongest signals than the screen did.

Legend:
Assay in all cases: glycan array binding signal (z-score within array); higher = stronger binding
Conditions in all cases: glycan notation: IUPAC condensed, linker removed
[1] = biological target: Fuc(a1-2)Gal(b1-4)GlcNAc(b1-6)GalNAc
Procedure, shortened: (§1)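 Glycan array data were curated from 3228 arrays in the Consortium for Functional Glycomics database and kept only where the protein sequence was available. Glycan names were converted to IUPAC-condensed notation, and columns mapping to the same glycan were averaged. The binding signal is a within-array Z-score, averaged across arrays of the same protein sequence at different concentrations or buffers and across linkers. Negative Z-scores can be read as non-binding.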

[2] = biological target: Fuc(a1-2)[Gal(a1-4)]Gal(b1-4)GlcNAc
Procedure, shortened: as §1

[3] = biological target: Fuc(a1-2)[GalNAc(a1-3)]Gal
Procedure, shortened: as §1

[4] = biological target: Fuc(a1-2)[GalNAc(a1-3)]Gal(b1-4)GlcNAc(b1-2)Man
Procedure, shortened: as §1

Fuc(a1-3)GlcNAc = biological target: Fuc(a1-3)GlcNAc
Procedure, shortened: as §1

[5] = biological target: Fuc(a1-3)[Gal(b1-4)]GlcNAc(b1-2)Man
Procedure, shortened: as §1

[6] = biological target: Fuc(a1-3)[Gal(b1-4)]GlcNAc(b1-3)Gal(b1-4)[Fuc(a1-3)]GlcNAc(b1-3)Gal(b1-4)[Fuc(a1-3)]GlcNAc
Procedure, shortened: as §1

Gal(a1-2)Gal = biological target: Gal(a1-2)Gal
Procedure, shortened: as §1

Gal(a1-3)Gal(b1-4)Glc = biological target: Gal(a1-3)Gal(b1-4)Glc
Procedure, shortened: as §1

[7] = biological target: Gal(b1-3)GlcNAc(b1-2)Man(a1-3)[Gal(b1-3)GlcNAc(b1-2)Man(a1-6)]Man(b1-4)GlcNAc(b1-4)[Fuc(a1-6)]GlcNAc
Procedure, shortened: as §1

[8] = biological target: Gal(b1-3)[Fuc(a1-4)]GlcNAc(b1-3)Gal(b1-4)[Fuc(a1-3)]GlcNAc
Procedure, shortened: as §1

[9] = biological target: Gal(b1-4)GlcNAc(b1-2)Man(a1-3)[Gal(b1-4)GlcNAc(b1-2)Man(a1-6)]Man(b1-4)GlcNAc(b1-4)[Fuc(a1-6)]GlcNAc
Procedure, shortened: as §1

[10] = biological target: Gal(b1-4)GlcNAc(b1-2)[Gal(b1-4)GlcNAc(b1-6)]Man(a1-6)[Gal(b1-4)GlcNAc(b1-2)Man(a1-3)]Man(b1-4)GlcNAc(b1-4)[Fuc(a1-6)]GlcNAc
Procedure, shortened: as §1

[11] = biological target: Gal(b1-4)GlcNAc(b1-3)Gal(b1-3)GlcNAc
Procedure, shortened: as §1

[12] = biological target: Gal(b1-4)GlcNAc(b1-3)Gal(b1-4)GlcNAc(b1-2)Man(a1-3)[Gal(b1-4)GlcNAc(b1-3)Gal(b1-4)GlcNAc(b1-2)Man(a1-6)]Man(b1-4)GlcNAc(b1-4)[Fuc(a1-6)]GlcNAc
Procedure, shortened: as §1

[13] = biological target: Gal(b1-4)GlcNAc(b1-3)Gal(b1-4)GlcNAc(b1-3)Gal(b1-4)GlcNAc
Procedure, shortened: as §1

[14] = biological target: Gal(b1-4)GlcNAc(b1-3)Gal(b1-4)GlcNAc(b1-3)Gal(b1-4)GlcNAc(b1-3)Gal(b1-4)GlcNAc(b1-3)Gal(b1-4)GlcNAc(b1-2)Man(a1-3)[Gal(b1-4)GlcNAc(b1-3)Gal(b1-4)GlcNAc(b1-3)Gal(b1-4)GlcNAc(b1-3)Gal(b1-4)GlcNAc(b1-3)Gal(b1-4)GlcNAc(b1-2)Man(a1-6)]Man(b1-4)GlcNAc(b1-4)[Fuc(a1-6)]GlcNAc
Procedure, shortened: as §1

[15] = biological target: Gal(b1-4)GlcNAc(b1-3)GalNAc
Procedure, shortened: as §1

Gal(b1-4)GlcNAc6P = biological target: Gal(b1-4)GlcNAc6P
Procedure, shortened: as §1

[16] = biological target: GalNAc(a1-3)GalNAc(b1-3)Gal(a1-4)Gal(b1-4)GlcNAc
Procedure, shortened: as §1

[17] = biological target: GalNAc(b1-3)Gal(a1-4)Gal(b1-4)GlcNAc
Procedure, shortened: as §1

[18] = biological target: GalNAc(b1-4)GlcNAc(b1-2)Man(a1-3)[GalNAc(b1-4)GlcNAc(b1-2)Man(a1-6)]Man(b1-4)GlcNAc(b1-4)GlcNAc
Procedure, shortened: as §1

[19] = biological target: GlcA3S(b1-3)Gal(b1-4)GlcNAc(b1-2)Man
Procedure, shortened: as §1

[20] = biological target: GlcNAc(a1-4)Gal(b1-3)GlcNAc
Procedure, shortened: as §1

[21] = biological target: GlcNAc(b1-2)Man(a1-3)[GlcNAc(b1-2)Man(a1-6)]Man(b1-4)GlcNAc(b1-4)GlcNAc
Procedure, shortened: as §1

[22] = biological target: GlcNAc(b1-2)Man(a1-3)[GlcNAc(b1-2)Man(a1-6)]Man(b1-4)GlcNAc(b1-4)[Fuc(a1-6)]GlcNAc
Procedure, shortened: as §1

[23] = biological target: GlcNAc(b1-2)[GlcNAc(b1-4)]Man(a1-3)[GlcNAc(b1-4)][GlcNAc(b1-2)Man(a1-6)]Man(b1-4)GlcNAc(b1-4)GlcNAc
Procedure, shortened: as §1

[24] = biological target: GlcNAc(b1-2)[GlcNAc(b1-6)]Man(a1-6)[GlcNAc(b1-2)Man(a1-3)]Man(b1-4)GlcNAc(b1-4)[Fuc(a1-6)]GlcNAc
Procedure, shortened: as §1

[25] = biological target: GlcNAc(b1-3)Gal(b1-4)GlcNAc(b1-2)Man(a1-3)[GlcNAc(b1-3)Gal(b1-4)GlcNAc(b1-2)Man(a1-6)]Man(b1-4)GlcNAc(b1-4)[Fuc(a1-6)]GlcNAc
Procedure, shortened: as §1

[26] = biological target: GlcNAc(b1-3)Gal(b1-4)GlcNAc(b1-3)Gal(b1-4)GlcNAc(b1-2)Man(a1-3)[GlcNAc(b1-3)Gal(b1-4)GlcNAc(b1-3)Gal(b1-4)GlcNAc(b1-2)Man(a1-6)]Man(b1-4)GlcNAc(b1-4)[Fuc(a1-6)]GlcNAc
Procedure, shortened: as §1

[27] = biological target: Man(a1-3)[Man(a1-6)]Man(b1-4)GlcNAc(b1-4)[Fuc(a1-6)]GlcNAc
Procedure, shortened: as §1

MurNAc(b1-4)GlcNAc = biological target: MurNAc(b1-4)GlcNAc
Procedure, shortened: as §1

[28] = biological target: Neu5Ac(a2-3)Gal(b1-3)GalNAc(b1-4)[Neu5Ac(a2-3)]Gal(b1-4)Glc
Procedure, shortened: as §1

[29] = biological target: Neu5Ac(a2-3)Gal(b1-3)GlcNAc(b1-2)Man(a1-3)[GlcNAc(b1-4)][Neu5Ac(a2-3)Gal(b1-3)GlcNAc(b1-2)Man(a1-6)]Man(b1-4)GlcNAc(b1-4)GlcNAc
Procedure, shortened: as §1

[30] = biological target: Neu5Ac(a2-3)Gal(b1-3)[Fuc(a1-4)]GlcNAc(b1-3)Gal(b1-3)[Fuc(a1-4)]GlcNAc
Procedure, shortened: as §1

[31] = biological target: Neu5Ac(a2-3)Gal(b1-4)GlcNAc(b1-3)Gal(b1-4)GlcNAc(b1-3)GalNAc
Procedure, shortened: as §1

[32] = biological target: Neu5Ac(a2-3)Gal(b1-4)GlcNAc(b1-3)Gal(b1-4)GlcNAc(b1-3)[Neu5Ac(a2-3)Gal(b1-4)GlcNAc(b1-3)Gal(b1-4)GlcNAc(b1-6)]GalNAc
Procedure, shortened: as §1

[33] = biological target: Neu5Ac(a2-3)Gal(b1-4)GlcNAc(b1-6)GalNAc
Procedure, shortened: as §1

[34] = biological target: Neu5Ac(a2-3)Gal(b1-4)GlcNAc(b1-6)[Gal(b1-3)]GalNAc
Procedure, shortened: as §1

[35] = biological target: Neu5Ac(a2-3)Gal(b1-4)GlcNAc(b1-6)[Neu5Ac(a2-3)Gal(b1-3)]GalNAc
Procedure, shortened: as §1

[36] = biological target: Neu5Ac(a2-3)Gal(b1-4)GlcNAc6S
Procedure, shortened: as §1

[37] = biological target: Neu5Ac(a2-6)Gal(b1-4)GlcNAc(b1-2)Man(a1-3)[Neu5Ac(a2-6)Gal(b1-4)GlcNAc(b1-2)Man(a1-6)]Man(b1-4)GlcNAc(b1-4)[Fuc(a1-6)]GlcNAc
Procedure, shortened: as §1

[38] = biological target: Neu5Ac(a2-6)Gal(b1-4)GlcNAc(b1-3)Gal(b1-3)GlcNAc
Procedure, shortened: as §1

[39] = biological target: Neu5Ac(a2-8)Neu5Ac(a2-3)Gal(b1-4)Glc
Procedure, shortened: as §1

[40] = biological target: Neu5Ac(a2-8)Neu5Ac(a2-3)[GalNAc(b1-4)]Gal(b1-4)Glc
Procedure, shortened: as §1

[41] = biological target: Neu5Gc(b2-6)Gal(b1-4)GlcNAc
Procedure, shortened: as §1

With APVPVTKLVCDGDTYKCTAYLDFGDGRWVAQWDTNVFHTG [PhoSpL (Pholiota squarrosa)] the “glycan array binding signal (z-score)” value [1] was -0.46, the “glycan array binding signal (z-score)” value [2] was 0.637 and the “glycan array binding signal (z-score)” value [3] was -0.032. For the same binder, the “glycan array binding signal (z-score)” value [4] was 0.067, the “glycan array binding signal (z-score)” value (Fuc(a1-3)GlcNAc) was -0.427 and the “glycan array binding signal (z-score)” value [5] was -0.336. The “glycan array binding signal (z-score)” value [6] was -0.179, the “glycan array binding signal (z-score)” value (Gal(a1-2)Gal) was -0.168 and the “glycan array binding signal (z-score)” value (Gal(a1-3)Gal(b1-4)Glc) was 0.101. The “glycan array binding signal (z-score)” value [7] was 6.05, the “glycan array binding signal (z-score)” value [8] was -0.256 and the “glycan array binding signal (z-score)” value [9] was 13.4. For the same binder, the “glycan array binding signal (z-score)” value [10] was 8.42, the “glycan array binding signal (z-score)” value [11] was 0.027 and the “glycan array binding signal (z-score)” value [12] was 1.94. For the same binder, the “glycan array binding signal (z-score)” value [13] was -0.517, the “glycan array binding signal (z-score)” value [14] was 0.488 and the “glycan array binding signal (z-score)” value [15] was -0.135. For the same binder, the “glycan array binding signal (z-score)” value (Gal(b1-4)GlcNAc6P) was -0.747, the “glycan array binding signal (z-score)” value [16] was 0.539 and the “glycan array binding signal (z-score)” value [17] was 0.249. The “glycan array binding signal (z-score)” value [18] was 1.41, the “glycan array binding signal (z-score)” value [19] was -0.16 and the “glycan array binding signal (z-score)” value [20] was -0.307. For the same binder, the “glycan array binding signal (z-score)” value [21] was -0.238, the “glycan array binding signal (z-score)” value [22] was 4.77 and the “glycan array binding signal (z-score)” value [23] was -0.113. The “glycan array binding signal (z-score)” value [24] was 4.35, the “glycan array binding signal (z-score)” value [25] was 2.47 and the “glycan array binding signal (z-score)” value [26] was 1.44. For the same binder, the “glycan array binding signal (z-score)” value [27] was 6.32, the “glycan array binding signal (z-score)” value (MurNAc(b1-4)GlcNAc) was -0.337 and the “glycan array binding signal (z-score)” value [28] was 0.143. The “glycan array binding signal (z-score)” value [29] was -0.151, the “glycan array binding signal (z-score)” value [30] was -0.57 and the “glycan array binding signal (z-score)” value [31] was 0.1. For the same binder, the “glycan array binding signal (z-score)” value [32] was -0.169, the “glycan array binding signal (z-score)” value [33] was -0.386 and the “glycan array binding signal (z-score)” value [34] was 0.254. For the same binder, the “glycan array binding signal (z-score)” value [35] was -0.322, the “glycan array binding signal (z-score)” value [36] was 0.087 and the “glycan array binding signal (z-score)” value [37] was 4.01. The “glycan array binding signal (z-score)” value [38] was -0.422, the “glycan array binding signal (z-score)” value [39] was -0.197 and the “glycan array binding signal (z-score)” value [40] was -0.373. For the same binder, the “glycan array binding signal (z-score)” value [41] was 0.132.
